From PubChem
GluA2 TARP mod – modulates AMPAR-stargazin complexes | HEK293 GluA2+stargazin, membrane potential dye (FDSS), glutamate EC50; hits were called plate by plate, in both directions | calls only at 30 µM | hit rate 3.5% among 40,000;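 active = any of four per-well response measures lying three or more SD from its plate-wide compound average, in either direction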
GIRK2 act – GIRK2 channel activators by thallium flux. P48051. HEK293 GIRK2/NPY4 cells, thallium flux fluorescence. AID 1259324. 34,000 tested, under 10 active. activation (% efficacy), % for hits at 37.5 µM;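 active = primary screen hit, no activity in plain HEK293 cells, and in GIRK2-only cells above 5% efficacy rising with concentration; inactive = the rest, including fluorescent compounds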;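 note: efficacy is normalized control-subtracted fluorescence 15 s after thallium addition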
Target sequence (P48051 whole entry, looked up): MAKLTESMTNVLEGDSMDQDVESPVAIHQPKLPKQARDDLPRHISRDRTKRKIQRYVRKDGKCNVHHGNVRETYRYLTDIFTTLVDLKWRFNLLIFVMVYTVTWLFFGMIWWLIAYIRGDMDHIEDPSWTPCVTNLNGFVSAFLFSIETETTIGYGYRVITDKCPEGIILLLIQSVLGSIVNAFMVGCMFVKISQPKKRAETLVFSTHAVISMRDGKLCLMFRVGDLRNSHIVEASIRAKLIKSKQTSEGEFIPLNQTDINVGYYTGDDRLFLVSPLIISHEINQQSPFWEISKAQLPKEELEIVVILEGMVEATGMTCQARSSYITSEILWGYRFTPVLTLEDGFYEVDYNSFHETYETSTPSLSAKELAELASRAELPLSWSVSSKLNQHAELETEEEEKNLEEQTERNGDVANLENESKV
* hit, by the source's call; i = inactive; x = no result given; + = active, no number. Many of the other results were omitted from the sample, so hits are more common in it than they were.

SMILES	GluA2 TARP mod	GIRK2 act
O=C(Nc1c2c(nn1-c1ccc(Cl)cc1)CSC2)C(=O)N1CCCC1	i	i
CN(C1CCCC1)S(=O)(=O)c1ccc(C(=O)Nc2ccc3c(c2)OCO3)cc1	i	x
COc1ccc(-n2nnc(C(=O)NC3CCCC3)c2C)cc1Cl	i	i
Cc1ccc(C(C)C)c(OCCNC2CCCC2)c1	i	x
COc1ccc(C(=O)CC#N)cc1OC	i	i
O=S(=O)(NCC(O)c1ccc(C(F)(F)F)cc1)c1ccc(F)c(Cl)c1 (configuration not stated)	+	i
O=C(NCCc1cccs1)C1CN(c2nc3c(C(F)(F)F)cccc3s2)C1	i	i
CNS(=O)(=O)c1ccc(C(=O)Nc2ncccc2C)o1	i	i
Cc1cc(C)nc(Nc2nc(N)c3ccccc3n2)n1	+	x
CC(=O)N1CCc2c(sc(NC(=O)c3cc(C)no3)c2-c2nc3ccccc3s2)C1	i	x
COCCn1c(=O)c2c(nc(-n3nc(C)cc3C)n2Cc2ccc(F)cc2)n(C)c1=O	+	i
COc1ccccc1CCNC(=O)CC1CCCCN1S(=O)(=O)c1ccc(Cl)cc1 (configuration not stated)	+	x
COc1cc(OC)cc(C(=O)Nc2nnc(-c3ccc(OC)cc3OC)o2)c1	i	x
CCN(Cc1ccccc1)C(=O)C(=O)c1c[nH]c2ccccc12	+	x
CC(=O)c1cccc(NC(=O)CCc2csc(NS(=O)(=O)c3ccccc3)n2)c1	+	i
O=C(NCC(O)(c1ccccc1)C(F)(F)F)c1ccc(Cl)c(Cl)c1 (configuration not stated)	i	i
Cc1ccc(S(=O)(=O)NCc2cccnc2)c(C)c1N(C)S(=O)(=O)c1ccc(Cl)cc1	+	i
O=C1CC(c2nc3ccccc3n2Cc2c(F)cccc2Cl)CN1Cc1ccccc1 (configuration not stated)	+	x
COc1cn(CC(=O)Nc2ccc(C)cc2)c(CSc2nc(C)cs2)cc1=O	+	i
CCOc1ccc(NC(=O)N2CCC(Cn3ccnc3C)CC2)cc1	i	i
Cn1nccc1C(=O)Nc1cccc2c1C(=O)NC2=O	x	i
Cc1ccc(-n2ccnc2N2CCN(C(=O)CCCc3ccccc3)CC2)cc1	+	i
COc1nn(C)cc1C(=O)NCC(=O)NCc1cccnc1	i	i
COc1cccc(C(CNC(=O)c2ccc([N+](=O)[O-])cc2)N2CCOCC2)c1 (configuration not stated)	i	i
O=C(c1ccco1)N1CCC(Cn2cccn2)CC1	i	i
SMILES	GluA2 TARP mod	GIRK2 act
CN1CC(c2nc3ccccc3n2CCCc2ccccc2)CC1=O (configuration not stated)	i	x
CCn1c(=O)c2c(nc3n(-c4ccc(OC)cc4)c(C)c(C)n23)n(C)c1=O	i	x
O=C(c1cc2cc(Cl)cc(Cl)c2oc1=O)N1CCN(c2ccccc2F)CC1	i	i
Cc1c(Cl)ccc2sc(NCCCN(C)C)nc12	i	i
CN(C)S(=O)(=O)N1CCN(c2ccc(Nc3ccncc3)nn2)CC1	i	i
CCOCCn1c(=NC(=O)c2ccn(C)n2)sc2cc(C(=O)OCC)ccc21	+	i
COc1coc(C(=O)Nc2ccc(F)c(F)c2)cc1=O	+	i
COc1cn(CC(=O)Nc2ccc(C(N)=O)cc2)c(CSc2nnnn2C)cc1=O	i	i
O=S(=O)(Cc1cccc(F)c1)NCc1cccc(Oc2ccc(F)cc2)c1	i	i
O=C(CCCc1ccccc1)NCCn1ncc2c(N3CCN(c4ncccn4)CC3)ncnc21	i	i
Cc1ccsc1C(O)CNC(=O)CSCc1ccccc1 (configuration not stated)	i	i
Cn1nc(-c2ccccc2)cc1C(=O)Nc1cccc(-c2cnc3n2CCC3)c1	+	i
CCN1CCN(c2nc3c(c(=O)[nH]c(=O)n3C)n2CC(O)COc2ccc(Cl)cc2)CC1 (configuration not stated)	+	x
O=C(Nc1ccc(-n2cnnn2)cc1)c1csc(-c2cnccn2)n1	i	i
COc1ccc(NC(=O)Cc2ccc(SC)cc2)cc1	i	x
Cc1ccc(Nc2ccc(NC(=O)c3ccc4c(c3)OCO4)cc2)nn1	i	i
CCCC(=O)Nc1ccc(O)c(C(=O)/C=C/c2ccc(C(=O)O)cc2)c1	i	x
COc1cc(/C=C2/SC(=S)N(c3ccc(C)c(C)c3)C2=O)ccc1O	i	x
CSc1ccccc1C(=O)N1CCC(c2cccs2)CC1	+	i
COc1cc(NC(=O)Nc2ccc(CN3CCN(C)CC3)cc2)cc(OC)c1OC	i	i
CCc1ccc(-n2nnnc2SC(C)C(=O)Nc2ccccc2OC)cc1 (configuration not stated)	i	x
CCc1ccc(S(=O)(=O)NCC2CCN(C3CCCC3)CC2)cc1	i	x
